# From PubChem BioAssay
# Unmarked numbers belong to inactive results. Activity calls are given as the source filed them. Cut-off read from the data, not from the text of the source: active = inhibition above about 30%; inactive = the rest.
# Assay: growth suppression of yeast trafficking mutant, preliminary HTS, modulators of trafficking downstream of Golgi apparatus project, 1536-format plate, OD 615 nm (AID 637)
# Details: yeast transport mutant growth, absorbance 615 nm, 18 h; stronger effect = higher value
row,Compound,inhibition
1,O=C(NCC1CCCO1)C1CCC(CNS(=O)(=O)c2ccccc2)CC1 (centres undefined),-1.31%
2,COC(=O)CSc1ncccc1-c1nc2ccccc2[nH]1,-5.48%
3,O=C(CSc1nc(-c2ccco2)cc(C(F)(F)F)n1)N1CCCc2ccccc21,-0.16%
4,CC(=O)Nc1ccc(NC(=O)Cn2cnc3c(cnn3C(C)(C)C)c2=O)cc1,3.27%
5,Cn1c(=O)[nH]c(=O)c2c1nc(N1CCOCC1)n2CC(O)COc1ccc2ccccc2c1 (centres undefined),-1.82%
6,OCC(O)CN1CCN(c2ccccc2)CC1 (centres undefined),3.83%
7,NS(=O)(=O)c1cc2c(cc1Cl)NC(CSCc1ccccc1)=NS2(=O)=O,0.67%
8,CN(CC(=O)N1CCCc2c1c(=O)oc1ccc(O)cc21)Cc1ccccc1,0.36%
9,CCc1c(C)nc2ncnn2c1NCCc1ccc(OC)c(OC)c1,-0.18%
10,Cc1nn(-c2ccccc2)c2[nH]c(C(F)(F)F)cc(=O)c12,4.36%
11,N#CCc1ccc(NC(=O)Nc2cccc(Cl)c2)cc1,2.73%
12,c1coc(-c2nnc(-c3cccs3)o2)c1,0%
13,COc1cc(SC)ccc1C(=O)Nc1ccccc1C#N,0.91%
14,CCCCCn1c(CN2CCN(c3cccc(Cl)c3)CC2)nc2c1c(=O)n(C)c(=O)n2C,11.6%
15,COc1ccccc1-n1c(SCC(=O)NC(C)(C)C)nnc1-c1ccco1,-3.45%
16,NS(=O)(=O)c1cc2c(cc1Cl)NC=NS2(=O)=O,1%
17,Cc1cc(C)n(-c2nc3sc4c(c3c3nnc(SC(C)C)n23)CC(C)(C)OC4)n1,17.6%
18,N=c1nc(N2CCCCC2)cc(N)n1O,-1.83%
19,CN(C)C(=O)Oc1ccc[n+](C)c1,-2.33%
20,O=S(=O)(c1cccs1)N1CCN(Cc2nc3ccccc3s2)CC1,30.2% (active)

row,Compound,inhibition
1,O=C(Nc1ccccc1C(=O)O)c1cccc(NC(=O)c2ccc(Br)o2)c1,-1.82%
2,COc1ccc(Cn2c(N)c(C#N)c3nc4ccccc4nc32)cc1OC,0.48%
3,CC(=O)SCC(=O)N=c1sc2cc(F)ccc2n1C,7.78%
4,C=CCOC(=O)C1=C(C)NC(=O)NC1c1cn(-c2ccccc2)nc1-c1cccs1 (centres undefined),1.09%
5,O=S(=O)(NCc1cn2ccccc2n1)c1cc(F)ccc1F,-6.36%
6,COc1cc(C(=O)Nc2cc(-c3ccccc3)[nH]n2)cc(OC)c1OC,-1.27%
7,CC(C)(Oc1ccc(Cl)cc1)C(=O)NCc1ccncc1,-12.2%
8,O=C(CCNS(=O)(=O)c1ccc(Br)s1)N1CCCCC1,-4.19%
9,CCOc1ccc(NC(=O)CC2NCCNC2=O)cc1 (centres undefined),-2.36%
10,CC(=O)Nc1ccc(Cc2ccncc2)cc1,-4.36%
11,CCOC(=O)N1CCC(N(C(=O)Nc2cccc(OC)c2)C(C)CC)CC1 (centres undefined),3.11%
12,Cc1nc(-c2coc3cc(OCC(=O)O)ccc3c2=O)cs1,-7.64%
13,Cc1ccc2nc(-c3ccc(S(=O)(=O)N4CCOCC4)cc3)cn2c1,-1.48%
14,Cc1[nH]nc2c1C(c1ccc(F)cc1)C1=C(CC(C)(C)CC1=O)N2 (centres undefined),3.97%
15,CC(C)Oc1ccc2c(=O)c(-c3ccccc3)coc2c1,-0.17%
16,COc1ccc(-c2[nH]nc3c2C(c2ccncc2)C(C#N)=C(N)O3)cc1 (centres undefined),-0.18%
17,O=C(c1cccc2c1C(=O)N(Cc1cccnc1)C2)N1CCN(c2ccccc2)CC1,-1.09%
18,COc1ccc(OC)c(NS(=O)(=O)Cc2ccccc2)c1,1.64%
19,O=C(Nc1ccc(F)cc1)N(CCCN1CCOCC1)Cc1cc2cc3c(cc2[nH]c1=O)OCO3,2.55%
